CtBP-E1A blk = blocks the CtBP interaction with E1A; AlphaScreen GST-E1A/His-CtBP binding, 1536-well; active compounds read low; activity change, % (no concentration beside the values); actives 0.49% (n = 340,000); in the data active = activity change below about -65%; inconclusive = mostly about -30% to -63%; also: % is scaled to controls: 0 for no effect and ±100 for the full control effect
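GST-E1A and His-tagged CtBP (125 nM each as 5X stock) were preincubated with pin-transferred compound for 2 h at 37 °C in the dark, then glutathione donor and nickel acceptor beads were added for 1 h before AlphaScreen reading.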
TGFb inhibitor = TGF-b pathway inhibition; actives 1.2% (n = 410,000); Potency, µM (titrated, usually from 46.1 µM), for the others: top-dose activity, negative = inhibition, usual class: inhibitors; HepG2 CAGA-GFP TGF-b/SMAD3 reporter, GFP fluorescence, 18 h; TGF-beta stimulated, 500 pg/mL final; also: potency is read from the fitted curve at half-maximal effect; % is scaled to controls: 0 for no effect and ±100 for the full control effect; nearly all actives have a fitted effect of over 65% in size
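Read-out: total well GFP (ex488/em500-530) summed from mean per-cell fluorescence. Cells: HEPG2 CAGA-GFP, 1% FBS DMEM, 18 h at 37 degrees C with 500 pg/mL final TGF-beta. Unstimulated wells served as the full-inhibition control; stimulated DMSO wells = 0%.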
HepG2 viability = HepG2 cytotoxicity, counter-screen for TGF-b inhibitors; Potency, µM (series often up to 46.1 µM), inactives show at the highest dose activity change, negative = cytotoxicity, most hits filed as cytotoxic; HepG2 CAGA-GFP viability, ATP luminescence, 18 h; actives 0.76% (n = 410,000); also: potency is read from the fitted curve at half-maximal effect
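CellTiter-Glo luminescence gave cytotoxicity after 18 hours at 37 degrees C. The cells were HepG2 CAGA-GFP in 1% FBS DMEM, stimulated with 500 pg/mL TGF-beta after compound addition. %Activity was normalised to no-cell wells (complete cell-killing) and DMSO (no toxicity), and curves were fitted and classified.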
Six1-Eya2 inh = Six1/Eya2 interaction inhibition. AlphaScreen GST-Six1/His-Eya2 binding, biochemical; active compounds read low. activity change, % (test concentration not listed). actives 0.56% (n = 360,000); in the data active = activity change below about -65%; inconclusive = mostly about -30% to -63%; also: % is scaled to controls: 0 for no effect and ±100 for the full control effect
Target sequence (O00167 whole entry, looked up): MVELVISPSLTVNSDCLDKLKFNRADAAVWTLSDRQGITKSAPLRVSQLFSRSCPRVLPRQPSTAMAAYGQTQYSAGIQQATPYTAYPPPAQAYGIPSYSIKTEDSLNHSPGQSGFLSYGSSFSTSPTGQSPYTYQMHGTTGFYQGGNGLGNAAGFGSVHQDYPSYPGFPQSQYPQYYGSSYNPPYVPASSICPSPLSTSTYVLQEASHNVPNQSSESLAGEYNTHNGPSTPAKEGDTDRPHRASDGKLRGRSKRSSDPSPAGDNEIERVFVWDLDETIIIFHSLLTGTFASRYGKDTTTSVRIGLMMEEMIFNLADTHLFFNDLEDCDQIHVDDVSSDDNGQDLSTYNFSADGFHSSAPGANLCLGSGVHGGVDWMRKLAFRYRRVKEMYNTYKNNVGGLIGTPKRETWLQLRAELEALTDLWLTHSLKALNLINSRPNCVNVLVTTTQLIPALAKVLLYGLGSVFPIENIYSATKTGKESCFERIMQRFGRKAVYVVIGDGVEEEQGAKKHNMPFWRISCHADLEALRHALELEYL
Target sequence (Q15475 whole entry, looked up): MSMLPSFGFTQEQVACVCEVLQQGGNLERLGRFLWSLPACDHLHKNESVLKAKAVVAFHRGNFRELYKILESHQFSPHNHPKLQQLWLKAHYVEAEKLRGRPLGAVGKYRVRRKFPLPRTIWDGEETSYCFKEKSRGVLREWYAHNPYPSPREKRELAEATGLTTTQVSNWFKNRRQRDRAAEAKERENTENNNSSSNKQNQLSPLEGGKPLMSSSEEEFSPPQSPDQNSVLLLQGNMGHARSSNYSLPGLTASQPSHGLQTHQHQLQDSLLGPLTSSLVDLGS
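GST-Six1 + His-Eya2 (5X stock: 250/500 nM); Tris pH 8.0, 300 mM NaCl, 0.05% BSA, 0.02% Tween 20; GSH donor/Ni acceptor beads; 1 h 37 °C dark; AlphaScreen readout.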
S2 tox = viability counter-screen for ATXN expression inhibitors; S2 cells (HEK-293 line with an ATXN2-luciferase reporter) viability, CellTiter-Fluor protease fluorescence, 24 h; Potency, µM (titrated, usually from 56.7 µM), most hits filed as cytotoxic; actives 0.49% (n = 400,000); AID 651635; also: potency is read from the fitted curve at half-maximal effect; nearly all actives have a fitted effect of over 40% in size
ATXN2 expr inh = ATXN2 expression inhibition; Potency, µM (top dose mostly 57 µM), without a hit: top-dose activity change, negative = inhibition, most hits filed as inhibitors; HEK-293 ATXN2-luciferase reporter, luminescence, 24 h; actives 0.72% (n = 360,000); also: potency is read from the fitted curve at half-maximal effect; % is scaled to controls: 0 for no effect and ±100 for the full control effect; nearly all actives have a fitted effect of over 55% in size
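qHTS (up to 57 uM final) was run with 24 h compound exposure of reporter cells at 37 °C. Each well was multiplexed: SteadyGlo luminescence measured ATXN2-luciferase expression after a fluorogenic Gly-Phe-AFC viability readout (25 uM final).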
Active calls of the source: *; i = inactive; ? = inconclusive; nt = no result given; ! = a repeat was not active. Shown are actives, neighbours in structure and some others; about 2.8% of the full set was active somewhere. Unless noted, calls follow the shape of the dose curve; as a rule, active = well fitted curve in the direction sought with a large enough effect; inconclusive = small, poorly fitted or top-dose-only effect, or another doubt; inactive = no such curve, though single readings can be large; an effect the other way counts as inactive or inconclusive.

SMILES	CtBP-E1A blk	TGFb inhibitor	HepG2 viability	Six1-Eya2 inh	S2 tox	ATXN2 expr inh
O=C(Nc1ccc(C(F)(F)F)cc1)C1CCCN(S(=O)(=O)c2cccc3cccnc23)C1 (configuration not stated)	nt	11µM*	-34%	nt	i	6%
CCCCC(=O)O[C@]1(C(=O)CO)[C@@H](C)C[C@H]2[C@@H]3CCC4=CC(=O)C=C[C@]4(C)[C@@]3(F)[C@@H](O)C[C@@]21C	nt	nt	nt	nt	i	3%
CSc1ncccc1C(=O)NCC1Cc2cc(-c3cnccn3)ccc2O1 (configuration not stated)	nt	nt	nt	nt	i	nt
CCc1ccc(-c2cc(C)no2)cc1S(=O)(=O)NCCCN1CCN(c2ccccc2)CC1	?	18µM*	-21%	-19	?	?
CCCN(CCC)c1ccc(/C=C/c2ccnc3ccccc23)cc1	nt	217%	10µM*	nt	nt	nt
O=C(CSc1nc2c([nH]c3ccccc32)c(=O)n1-c1ccccc1)Nc1ccc(Cl)c(Cl)c1	nt	?	-18%	nt	nt	nt
Cc1c(C(=O)O)sc2nc(-c3cccs3)cc(C(F)(F)F)c12	-12	4%	-16%	-24	i	-4%
O=C(NNc1ccccn1)C(=O)NNS(=O)(=O)c1ccc(Cl)cc1	?	-11%	-24%	-85*	i	-16%
O=C(c1ccc(C(F)(F)F)cc1)N(Cc1cc2ccc(F)cc2nc1N1CCOCC1)C1CC1	nt	nt	nt	nt	i	nt
Cn1sc2ccccc2c1=O	4	?	-111%	1	nt	28µM*
Cc1cc2nn(-c3ccc(F)cc3)nc2cc1N	4	?	-23%	8	i	-5%
N#C/C(=N\Nc1cccc([N+](=O)[O-])c1)C(=O)c1ccc(Br)cc1	4	6.3µM*	-39%	-16	?	9.5µM*
CCNC(=O)CCSc1nnc(-c2ccc(O)cc2)o1	nt	20%	7%	nt	i	1%
Cc1cccc(CN2C(=O)c3ccccc3Sc3ccc(C(=O)NCCCN4CCOCC4)cc32)c1	-7	11µM*!	11µM*!	0	?	-29%
Nc1c(S(=O)(=O)O)cc(NC(=O)c2ccccc2)c2c1C(=O)c1ccccc1C2=O	nt	-4%	-21%	-71*	i	nt
O=C(CCc1ccccc1O)N/N=C/c1ccc(Sc2cccc3cccnc23)o1	-92*	14µM*	-59%	-88*	?	-26%
O=[N+]([O-])c1ccccc1N/N=C/c1c[nH]c2ccccc12	-78*	?	-45%	-84*	?	73%
Cc1ccc(S(=O)(=O)/N=C2\C=C(Nc3cccc(C(=O)O)c3)C(=O)c3ccccc32)c(C)c1	-82*	13µM*	16µM*	?	nt	32µM*
COc1ccc(CCNC(=O)c2sc3nc4n(c(=O)c3c2C)CCCC4)cc1OC	nt	?	-28%	nt	nt	nt
Cc1cn([C@H]2C[C@H](O)[C@@H](/C=C/C(=O)NCCc3ccc4c(c3)OCO4)O2)c(=O)[nH]c1=O	8	1%	4%	5	i	-1%
O=C1N[C@@H](Cc2ccccc2)COC(=O)[C@@H](Cc2ccc(F)cc2)CC/C=C/C[C@H]1CC(=O)N(CCO)Cc1ccccc1	-2	?	-17%	-4	22µM*	?
Cc1ccc(C(=O)Nc2ccc(Br)cc2)cc1S(=O)(=O)NCc1ccccc1	nt	16µM*	-54%	nt	?	?
N#CC1(c2ccc(F)cc2)CCC(=O)CC1	nt	nt	nt	nt	i	-1%
CNC(=O)c1[nH]cnc1C(=O)N[C@@H](Cc1ccccc1)C(=O)OC(C)(C)C	0	-6%	-9%	-16	i	-4%
COc1ccc(OC)c2sc(N(Cc3cccnc3)C(=O)c3ccco3)nc12	nt	0%	-19%	nt	nt	nt
CN(C)c1ccc(N=Nc2ccccc2C(=O)O)cc1	nt	-7%	3%	nt	nt	nt
Cc1ccc2[nH]cc(C(c3ccccc3)c3cccs3)c2c1 (configuration not stated)	nt	13µM*	16µM*	nt	?	?

Assay outcomes: PubChem BioAssay, National Center for Advancing Translational Sciences (NCATS)
